Screening data from PubChem.
Many of the other results were omitted from the sample, so hits are more common in it than they were.
IkB sig inh: suppresses IkB signaling in ABC-DLBCL reporter cells; ABC-DLBCL IkBa-CBG/CBR dual luciferase ratio, 4 h; response scale: scaled: untreated 0%, proteasome inhibitor 100%; Potency, µM (titrated, usually from 57.1 µM); actives 0.04% (n = 110,000); AID 445; active = well fitted curve in the direction sought with a large enough effect in the signal ratio, not every such curve was filed as active; inconclusive = small, poorly fitted or top-dose-only effect, or a change in a side signal; the % refers to the signal ratio;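 note: the direction sought is a rising ratio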
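In this assay, an IκBα–CBG68 fusion accumulates when IKK-driven degradation is blocked; native CBR normalizes for cell number. OCI-Ly3 cells were treated 4 h with compound and doxycycline, then green and red light read after Chroma-Glo addition.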
ERK AVP inh: inhibitors of vasopressin-stimulated ERK signaling pathway. HEK293-V1b, vasopressin-stimulated pERK AlphaScreen. Potency, µM (doses to about 57.5 µM), usual class: inhibitors. actives 0.99% (n = 72,000); note: nearly all actives have a fitted effect of over 55% in size
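HEK293 cells stably expressing V1b receptor, preincubated 30 min at 37 °C with compound, then stimulated 5 min with 25 nM vasopressin. Phospho-ERK by AlphaScreen SureFire after 5 h RT; normalized to DMSO and vasopressin; AC50 by Hill fit.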
CRE Fsk mod: alters forskolin-stimulated CRE reporter signaling in CHO cells; CHO CRE-bla reporter (cAMP response element driving beta-lactamase), forskolin EC10, beta-lactamase ratio; Potency, µM (series often up to 38.2 µM), usual class: activators; actives 2.5% (n = 71,000); AID 662; active = well fitted activation curve with a large enough effect in the signal ratio, with a control signal flat, not every such curve was filed as active; inconclusive = small, poorly fitted or top-dose-only effect, or effect the other way, or a change in a side signal; the % refers to the signal ratio
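Cells were plated overnight at 37 °C, exposed to compound titrations plus EC10 NKH 477 for 3 h, then given CCF4 dye for 2 h at room temperature. Blue/green (460/530 nm) ratio was converted to %Activity and AC50 values calculated.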
Imprint erasure: genomic imprint erasure induction | mouse ES Peg3-LacZ reporter, beta-gal luminescence, 40 h | Potency, µM (doses to about 60.7 µM), most hits filed as activators | actives 0.02% (n = 110,000) | AID 1948
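Each well holds 300 Peg3LacZ-Neo (maternal) female ES cells incubated 40 h at 37C, 5% CO2. LacZ is measured by BetaGlo luminescence, with AC50 and maximum efficacy derived from dose-response curves.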
Numbers stand for hits; . = inactive; ? = inconclusive; / = no result given; [ ] = remark or other dose. Unless noted, calls come from the whole dose curve; as a rule, active = well fitted curve in the direction sought with a large enough effect; inconclusive = small, poorly fitted or top-dose-only effect, or another doubt; inactive = no such curve, though single readings can be large; an effect the other way counts as inactive or inconclusive.

SMILES	IkB sig inh	ERK AVP inh	CRE Fsk mod	Imprint erasure
COc1cccc(Cn2c(=O)c(C)nc3cnc(OCc4ccccc4)nc32)c1	.[11.4 µM]	.	13µM	/
Nc1ccn([C@H]2CC[C@H](CO)O2)c(=O)n1	.	/	.	/
COC(=O)CSc1nsc(SCC(=O)OC)c1C#N	?	15.8µM	.	.
Cc1n[nH]c(C)c1-c1nc2ccccc2[nH]1	.	.	.	.
O=C1CCCC=C1[C@H](O)CCCCBr	/	.[11.5 µM]	/	/
O=C(Nc1ccc2nc(-c3cccs3)[nH]c2c1)c1ccco1	.	.	5.01µM	.
Cc1cccc(CNc2ncnc3ccc(-c4cccc(NS(C)(=O)=O)c4)cc23)c1	.[11.4 µM]	25.1µM	?	.
COC(=O)c1ccccc1NC(=O)c1ccco1	.	?	?	.
CCOCCCn1c(=N)c(C(=O)NCc2ccccc2)cc2c(=O)n3ccccc3nc21	.	/	/	.[10.9 µM]
CCOC(=O)N1CCN(C(=O)c2ccc(CS(=O)(=O)c3ccccc3OC)o2)CC1	.	.	.	.
CN(C)c1ccc(NC(=S)c2ccccn2)cc1	?	15.8µM	.	.
NC(N)=N/N=C(/c1ccccc1)c1ccc(O)cc1O	.[11.4 µM]	.[11.5 µM]	.[7.6 µM]	.[10.9 µM]
COc1cccc(OC)c1NC(=O)Cc1nn(C)c(=O)c2ccccc12	.	.	.	.
O=C(N/N=C1/C[C@@H](O)[C@@H](O)[C@@H]2[C@@H]3C(=O)N(C[C@@H]4CCCO4)C(=O)[C@H]3CC[C@H]12)OCc1ccccc1	/	.[11.5 µM]	/	/
CS(=O)(=O)Nc1cccc(-c2ccc3ncnc(NC4CC4)c3c2)c1	.[11.4 µM]	?	?	.
COC(=O)c1ccccc1NC(=O)COC(=O)c1ccc(C)c(NC(=O)c2ccco2)c1	?	?	2.5µM	.
COc1ccc(C2Oc3nc(SC)nnc3-c3ccccc3N2C(C)=O)cc1 (stereo not drawn)	?	/	/	.[10.9 µM]
CCc1cc2c(nc1CC)CCN(CC/C(C)=N/OC[C@@H](O)[C@@H]1O[C@@H]3OC(C)(C)O[C@@H]3[C@H]1O)C2	/	.[11.5 µM]	/	/
Cc1ccc(CC(=O)N2CCC(c3nc4c(nnn4Cc4ccccc4)c(=O)[nH]3)CC2)cc1	.	.	10µM	.
COC(=O)c1sccc1NC(=O)c1ccco1	.	?	13µM	.
C[N+](C)(C)CCN[N@@+]1(C)CCCc2ccccc21	.[11.4 µM]	.[11.5 µM]	.[7.6 µM]	.[10.9 µM]
O=C(O)CCCNc1cc(N2CCN(C3CCCCC3)CC2)c2noc3c2c1C(=O)c1ccccc1-3	?	/	/	.[10.9 µM]
Cc1nc(N)c(C#N)c(-c2cccnc2)c1C	.	.	.	.
COc1ccc(CC(=O)Nc2cccc(-c3nnc(-c4ccc(C)cc4)o3)c2)cc1OC	?	7.9µM	?	.
CCCc1nc(SCc2cccnc2)c2c(=O)n(C)c(=O)n(C)c2n1	.	/	4µM	.
SMILES	IkB sig inh	ERK AVP inh	CRE Fsk mod	Imprint erasure
Cc1ccc2[nH]c3nc(CCCn4ccnc4-c4ccccc4)nnc3c2c1	/	.[11.5 µM]	/	/
C[C@H]1[C@H](C)CC[C@]2(C(=O)O)CC[C@]3(C)C(=CC[C@H]4[C@]3(C)C[C@@H](O)C3[C@](C)(CO)[C@H](O)[C@@H](O)C[C@]34C)[C@H]12 (stereo partly drawn)	/	/	/	.[10.9 µM]
C[C@H]1C[C@@H]2[C@H]3CCC4=CC(=O)C=C[C@@]4(C)[C@]3(Cl)[C@@H](Cl)C[C@]2(C)[C@]1(O)C(=O)COP(=O)(O)O	.[11.4 µM]	/	.[7.6 µM]	/
CCNC(=O)c1cc2c(=O)n3cccc(C)c3nc2n(Cc2ccc(C)cc2)c1=N	.	.	1µM	.
C=CCn1c(=N)c(C(=O)NCCCOC)cc2c(=O)n3ccccc3nc21	.	.	10µM	.
COC(=O)c1cc2c(C)nn(-c3ccccc3)c2s1	.	.	?	/
Cn1c(=O)c(-c2cccc(Cl)c2)nc2cncnc21	.[11.4 µM]	.	13µM	/
CCCc1nc(SC2CCCC2)c2c(=O)n(C)c(=O)n(C)c2n1	.	/	2.5µM	.
COc1ccccc1OCC(=O)Nc1ccc(S(=O)(=O)N2CCCCCC2)cc1	?	25.1µM	?	.
C[C@@H](Oc1ccc(Oc2cnc3ccc(Cl)cc3n2)cc1)C(=O)O	/	/	/	.
Cn1c(-c2nc(-c3ccccc3)cs2)nc2ccccc21	/	.	/	.
CCc1nc(N)c(C#N)c(-c2cccnc2)c1C	.	?	10µM	.
CCN(C(=O)c1cn(C)c(=O)c2cc(OC)c(OC)cc12)c1cc(C)ccc1C	.	.	?	?
CC(C)c1cccc2c([Si](C)(C)C)c3c(nc12)-c1cccc(=O)n1C3	/	.	?	.
O=C(Nc1cccnc1)c1ccc(Cl)c(S(=O)(=O)N2CCCCCC2)c1	?	20µM	.	.
Cc1cccc(CNc2ccnc(-c3cccc(NS(C)(=O)=O)c3)n2)c1	.[11.4 µM]	12.6µM	?	.
CC(=O)Nc1ccc(Nc2nc(C)nc3c2oc2ccccc23)cc1	.	.	?	.
COc1cc2ncnc(Nc3cccc(Br)c3)c2cc1OC	?	.	?	.
Cc1cc(OCCCCCNCCO)cc(C)c1Cl	?	39.8µM	?	.
COC(=O)c1cc2c(=O)n3ccccc3nc2n(C)c1=N	.	.	7.9µM	.
CCSc1ncnc2c1oc1ccccc12	.	.	?	.
Nc1nc(Cl)nc2c1ncn2[C@@H]1O[C@@H](CO)[C@@H](O)[C@H]1O	?	12.6µM	?	/
CC(=O)OC[C@H]1O[C@@H](O/N=C(\C)CCN2CCCc3nc(C)c(C)cc32)[C@H](OC(C)=O)[C@@H](OC(C)=O)[C@H]1OC(C)=O	/	.[11.5 µM]	/	/
COCCNc1ncnc2ccc(-c3cccc(NS(C)(=O)=O)c3)cc12	.[11.4 µM]	.	?	.
CCN(C(=O)c1cc2cc3ccc(C)cc3nc2o1)c1ccc(OC)cc1	?	.	12.6µM	.
SMILES	IkB sig inh	ERK AVP inh	CRE Fsk mod	Imprint erasure
Cc1cccc(CNc2ncnc3ccc(-c4cccnc4)cc23)c1	.[11.4 µM]	2µM	?	.
Cc1cc(C)nc(SCc2ccc3nonc3c2)n1	.	.	.	.
COc1ccc(-n2[nH]c(C)cc2=O)cc1	.	.	.	.
Cc1cc(-c2ccco2)n2c(nc3ccccc32)c1C#N	.	?	2.51µM	.
C[C@](O)(c1ccccc1)c1nccc2ccccc12	.[11.4 µM]	.[11.5 µM]	.[7.6 µM]	.[10.9 µM]
COc1cccc(Cn2c(=O)c(-c3ccc(Cl)cc3)nc3cncnc32)c1	.[11.4 µM]	?	10µM	.
COc1ccc(CC(=O)Nc2cccc(-c3nnc(-c4ccccc4)o3)c2)cc1OC	?	5µM	?	.
C=CCn1c2ccccc2c2nnc(SCc3ccc4nonc4c3)nc21	.	.	1.58µM	.
ClC1=C(Cl)C(Cl)(Cl)C(Cl)=C1Cl	.	.	.	.
Cc1cccn2c(=O)c3cc(C(=O)NC(C)C)c(=N)n(Cc4ccncc4)c3nc12	.	.	12.6µM	.
Cc1[nH]nc2c1-c1nc3ccccc3nc1C(C)(C)C2	?	12.6µM	?	.
Cn1c(=O)c2c(SCc3ccccn3)nc(C3CC3)nc2n(C)c1=O	.	/	2µM	.
CCn1nnc(-c2ccccc2NC(=O)c2cc(OC)c(OC)c(OC)c2)n1	.	.	2.51µM	/
